CF NFkB block: inhibitors of PAF-induced NF-kB signaling, primary screen, cell-based, GFP fluorescence, uHTS | inhibition, % at 5 µM | 0.86% of 360,000 active | KKLEB NF-kB-GFP reporter, GFP fluorescence overnight | AID 588850, 2011;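 active means at least 50% inhibition at 5 µM, scaled per plate between neutral and stimulator controls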;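 further: PAF is a Pseudomonas aeruginosa culture filtrate used as stimulus; plate controls were PAF-stimulated DMSO wells for no effect and unstimulated DMSO wells for full effect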
Peg3 promoter: Peg3 promoter-driven luciferase inhibitors, primary screen, cell-based, HeLa, luciferase luminescence. 1.7% of 360,000 active. inhibition, % at 20 µM. HeLa PEG-Prom luciferase reporter, overnight;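 active means inhibition of at least 50% at 20 µM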
KKLEB tox: cytotoxicity in KKLEB CF airway cells, primary screen, cytotoxicity control for CF NF-kB inhibitor project, cell-based, uHTS, fluorescence assay plates; KKLEB CF airway cells viability, ATPlite luminescence, overnight; stronger effect = lower value; cells stimulated with P. aeruginosa culture filtrate; activity change (cytotoxicity), % at 5 µM; 0.36% of 360,000 active; AID 602141, 2011;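 active means corrected activity change at or below -50% at 5 µM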
TWEAK-Fn14 inh: inhibitors of TWEAK-Fn14 signaling, primary screen, luciferase reporter cells, uHTS; AID 1159606, 2016; inhibition, % at 10 µM; TWEAK-stimulated Fn14 reporter cells, luciferase luminescence, 8 h; 2% of 360,000 active; in the data active means inhibition above about 50%
HIF-2a block: HIF-2a reporter inhibitors, primary screen, luminescence, 786-0 RCC cells | 786-0 RCC cells HIF-2a reporter, luciferase luminescence, overnight | inhibition, % at 18.8 µM | 0.72% of 360,000 active | AID 624352, 2012;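 active means inhibition of the luminescence signal of 40% or more relative to plate controls, in a single-dose primary screen at 18.75 µM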
TROY NFkB inh: inhibitors of TROY-driven NF-kB signaling, primary screen, Q293 LMP1-TROYcd cells, NF-kB luciferase, uHTS. Q293 LMP1-TROYcd NF-kB luciferase reporter, 4 h. inhibition, % at 10 µM. AID 1347056, 2019. 0.98% of 360,000 active;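 active means compounds whose plate-normalised and pattern-corrected inhibition of the luciferase reporter signal at the single screening dose is 50% or more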
An asterisk follows results filed as active. In the library only some 4% were active in any assay of this set; here they are far more common.

How did CC1CN/C(=C\C(=O)c2ccc(Cl)cc2)C(=O)N1 (centres undefined) do in these assays?
CF NFkB block: 6; Peg3 promoter: -131; KKLEB tox: 12; TWEAK-Fn14 inh: 73*; HIF-2a block: -85; TROY NFkB inh: -13

What do the screens show for `Cc1ccc(NC(=O)C2C(=O)N(C)c3ccccc32)cc1` (centres undefined)?
CF NFkB block: 7; Peg3 promoter: -6; KKLEB tox: 2; TWEAK-Fn14 inh: -9; HIF-2a block: 5; TROY NFkB inh: 16

What do the screens show for `CCc1ccc(OCC(=O)NN2Cc3ccccc3C2=N)cc1`?
CF NFkB block: 12; Peg3 promoter: 12; KKLEB tox: -9; TWEAK-Fn14 inh: 7; HIF-2a block: 16; TROY NFkB inh: -2

Results for O=C(NCCc1ccccc1F)C1CC(O)CN1C(=O)Nc1ccccc1 (centres undefined) ?
CF NFkB block: -15; Peg3 promoter: -5; KKLEB tox: 9; TWEAK-Fn14 inh: 10; HIF-2a block: 15; TROY NFkB inh: 5

Results for Cc1c(NC(=O)C(C)SC(=S)N2CCCC2)c(=O)n(-c2ccccc2)n1C (centres undefined) ?
CF NFkB block: 7; Peg3 promoter: 14; KKLEB tox: 20; TWEAK-Fn14 inh: 2; HIF-2a block: 7; TROY NFkB inh: 9

How did COc1cc2c3c(cccc3c1)C(=O)N(CCN1CCCC1)C2=O do in these assays?
CF NFkB block: -219; Peg3 promoter: 102*; KKLEB tox: 8; TWEAK-Fn14 inh: -2; HIF-2a block: -8; TROY NFkB inh: -60

How did O=C(Nc1ccc(F)cc1F)c1cc2nc3c(c(C(F)(F)F)n2n1)CCCC3 do in these assays?
CF NFkB block: -1; Peg3 promoter: -167; KKLEB tox: 2; TWEAK-Fn14 inh: 73*; HIF-2a block: -116; TROY NFkB inh: 68*

How did Cc1cc2c(=O)oc(-c3ccc(F)cc3)nc2s1 do in these assays?
CF NFkB block: 34; Peg3 promoter: -45; KKLEB tox: -8; TWEAK-Fn14 inh: 53*; HIF-2a block: -45; TROY NFkB inh: -16

What do the screens show for `Cc1cc(OCc2cccc(S(=O)(=O)N3CCOCC3)c2)ccc1Cl`?
CF NFkB block: -14; Peg3 promoter: 13; KKLEB tox: 30; TWEAK-Fn14 inh: -23; HIF-2a block: -24; TROY NFkB inh: 11

Results for O=C(NCc1ccc2c(c1)OCO2)c1ccc(NC(=O)C2CCCO2)cc1 (centres undefined) ?
CF NFkB block: -5; Peg3 promoter: -15; KKLEB tox: -3; TWEAK-Fn14 inh: 6; HIF-2a block: 5; TROY NFkB inh: -12

What do the screens show for `CC(SC(C)C(=O)NN=Cc1cccc(Cl)c1)C(=O)NN=Cc1cccc(Cl)c1` (centres undefined)?
CF NFkB block: -7; Peg3 promoter: 99*; KKLEB tox: 11; TWEAK-Fn14 inh: -5; HIF-2a block: 6; TROY NFkB inh: 14

What do the screens show for `COc1cc(-c2cc(NC=O)c3ncc(-c4ccc(C(C)=O)cc4)n3c2)cc(OC)c1OC`?
CF NFkB block: 16; Peg3 promoter: 57*; KKLEB tox: -18; TWEAK-Fn14 inh: -3; HIF-2a block: 27; TROY NFkB inh: -7

How did COc1ccc(/C=N/Nc2nc(Nc3ccccc3)nc(N3CCCC3)n2)cc1[N+](=O)[O-] do in these assays?
CF NFkB block: -19; Peg3 promoter: 60*; KKLEB tox: 7; TWEAK-Fn14 inh: -35; HIF-2a block: -7; TROY NFkB inh: 17

What do the screens show for `Cc1cc(NC(=O)c2ccc(S(=O)(=O)N3CCc4ccccc43)cc2)no1`?
CF NFkB block: -4; Peg3 promoter: 26; KKLEB tox: 7; TWEAK-Fn14 inh: 8; HIF-2a block: 13; TROY NFkB inh: 7

What do the screens show for `C=COCCCNc1ncnc2sc(-c3ccccc3)cc12`?
CF NFkB block: 9; Peg3 promoter: 13; KKLEB tox: -5; TWEAK-Fn14 inh: 87*; HIF-2a block: -24; TROY NFkB inh: -2

Results for CCn1cc(C(=O)NCc2cccc(F)c2)c(=O)c2cc(F)c(N3CCN(C(=O)c4ccco4)CC3)cc21 ?
CF NFkB block: 4; Peg3 promoter: 55*; KKLEB tox: -1; TWEAK-Fn14 inh: 52*; HIF-2a block: 18; TROY NFkB inh: 42

Results for COc1ccccc1NC(=O)Nc1ccccc1N1CCOCC1 ?
CF NFkB block: -7; Peg3 promoter: 4; KKLEB tox: 7; TWEAK-Fn14 inh: 61*; HIF-2a block: -40; TROY NFkB inh: 12

How did COC(=O)Nc1ccc(S(=O)(=O)N2CCCc3ccccc32)cc1 do in these assays?
CF NFkB block: 18; Peg3 promoter: 18; KKLEB tox: -16; TWEAK-Fn14 inh: 53*; HIF-2a block: -8; TROY NFkB inh: 28

What do the screens show for `O=C(NCCn1cc(SCc2ccccc2)c2ccccc21)c1c(F)cccc1F`?
CF NFkB block: 15; Peg3 promoter: -2; KKLEB tox: 3; TWEAK-Fn14 inh: 50*; HIF-2a block: -108; TROY NFkB inh: 22

How did CNC(=S)N1CCN(CCNC2=CC(=O)CC(C)(C)C2)CC1 do in these assays?
CF NFkB block: -3; Peg3 promoter: 1; KKLEB tox: 18; TWEAK-Fn14 inh: -18; HIF-2a block: 18; TROY NFkB inh: -3

What do the screens show for `Cc1oc(-c2ccc3c(c2)OCCO3)cc1C(=O)NCC(=O)O`?
CF NFkB block: -45; Peg3 promoter: -60; KKLEB tox: 3; TWEAK-Fn14 inh: 19; HIF-2a block: -89; TROY NFkB inh: 2

How did CCc1oc2ccccc2c1C(=O)c1cc(Br)c(O)c(Br)c1 do in these assays?
CF NFkB block: 44; Peg3 promoter: 30; KKLEB tox: -30; TWEAK-Fn14 inh: -29; HIF-2a block: 5; TROY NFkB inh: 52*

Results for COc1ccc(C2SCC(=O)N2c2ccccc2)cc1 (centres undefined) ?
CF NFkB block: 7; Peg3 promoter: 14; KKLEB tox: -3; TWEAK-Fn14 inh: 25; HIF-2a block: 13; TROY NFkB inh: 16

What do the screens show for `Cc1ccc(C)c(OCCn2cc(/C=C(\C#N)C(=O)NCc3ccco3)c3ccccc32)c1`?
CF NFkB block: 57*; Peg3 promoter: 24; KKLEB tox: -58*; TWEAK-Fn14 inh: -41; HIF-2a block: -5; TROY NFkB inh: 6

How did CCOc1ccc(S(=O)(=O)NCCC2=CCCCC2)c2ccccc12 do in these assays?
CF NFkB block: 4; Peg3 promoter: 12; KKLEB tox: 13; TWEAK-Fn14 inh: 23; HIF-2a block: 14; TROY NFkB inh: 8
